Laboratory results taken from PubChem BioAssay (NCATS).
“And” between values parts separate entries of the source, which are not always exact repeats. Equal entries are not always repeated. Inconclusive results are not listed. The source made the active and inactive calls. Calls come from the whole dose curve; as a rule, active = well fitted curve in the direction sought with a large enough effect; inconclusive = small, poorly fitted or top-dose-only effect, or another doubt; inactive = no such curve, though single readings can be large; an effect the other way counts as inactive or inconclusive.

Tests used:
NIH3T3 = experiment: Cytotoxic Profiling of Annotated Libraries Using Quantitative High-Throughput Screening (AID 1296008); settings: Five cell lines viability, CellTiter-Glo ATP luminescence, 48-72 h; max response: stronger effect = lower value; note: nearly all actives have a fitted effect of over 60% in size
How it was run: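 Cytotoxicity was measured as CellTiter-Glo ATP luminescence, read after 10 min at room temperature. Compound treatment of the cells lasted 48 or 72 hr at 37 degrees Celsius in a qHTS format.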

HEK293T [1] = experiment: qHTS assay to identify novel small-molecules to repurpose for Merkel cell carcinoma treatment (AID 1296009); settings: MCC and control cell lines, CellTiter-Glo viability, 72 h; at 44.8 µM (top of the series) unless noted; note: nearly all actives have a fitted effect of over 60% in size; note: potency is the fitted concentration of half-maximal effect
How it was run: (§1)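 72 hr, 37 degree celsius; NPC 8-pt / MIPE 11-pt dose response; compound pinned in DMSO; CellTiter-Glo, 10 min RT, luminescence; normalized to no-cell and DMSO controls.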

MCC-13 = experiment: as above; settings: MCC and control cell lines, CellTiter-Glo viability, 72 h; series mostly up to 46 µM
How it was run: as §1

MCC-26 = experiment: as above; settings: MCC and control cell lines, CellTiter-Glo viability, 72 h; series mostly up to 46 µM
How it was run: as §1

MKL-1 = experiment: as above; settings: MCC and control cell lines, CellTiter-Glo viability, 72 h; series mostly up to 46 µM
How it was run: as §1

MKL-2 = experiment: as above; settings: MCC and control cell lines, CellTiter-Glo viability, 72 h; series mostly up to 46 µM
How it was run: as §1

UISO = experiment: as above; settings: MCC and control cell lines, CellTiter-Glo viability, 72 h; series mostly up to 46 µM
How it was run: as §1

WaGa = experiment: as above; settings: MCC and control cell lines, CellTiter-Glo viability, 72 h; series mostly up to 46 µM
How it was run: as §1

C33A = experiment: Primary qHTS to identify gynecologic anti-cancer compounds using libraries of approved drugs and bioactive compounds (AID 1345084); settings: Gynecologic cancer cell panel viability, ATPlite luminescence, 48 h; series mostly up to 57.5 µM; note: nearly all actives have a fitted effect of over 55% in size
How it was run: (§2)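 48 h compound exposure at 37 C, 5% CO2; five-point qHTS. ATPlite luminescence readout of cell ATP.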

CAOV3 = experiment: as above; settings: Gynecologic cancer cell panel viability, ATPlite luminescence, 48 h; series mostly up to 57.5 µM
How it was run: as §2

CASKI = experiment: as above; settings: Gynecologic cancer cell panel viability, ATPlite luminescence, 48 h; series mostly up to 57.5 µM
How it was run: as §2

Es-2 = experiment: as above; settings: Gynecologic cancer cell panel viability, ATPlite luminescence, 48 h; series mostly up to 57.5 µM
How it was run: as §2

HeLa = experiment: as above; settings: Gynecologic cancer cell panel viability, ATPlite luminescence, 48 h; series mostly up to 57.5 µM
How it was run: as §2

Hek293T [2] = experiment: as above; settings: Gynecologic cancer cell panel viability, ATPlite luminescence, 48 h, control line for the selectivity index; series mostly up to 57.5 µM
How it was run: as §2

JEG-3 = experiment: as above; settings: Gynecologic cancer cell panel viability, ATPlite luminescence, 48 h; series mostly up to 57.5 µM
How it was run: as §2

OV90 = experiment: as above; settings: Gynecologic cancer cell panel viability, ATPlite luminescence, 48 h; series mostly up to 57.5 µM
How it was run: as §2

PA-1 = experiment: as above; settings: Gynecologic cancer cell panel viability, ATPlite luminescence, 48 h; series mostly up to 57.5 µM
How it was run: as §2

SKOV3 = experiment: as above; settings: Gynecologic cancer cell panel viability, ATPlite luminescence, 48 h; series mostly up to 57.5 µM
How it was run: as §2

HACAT = experiment: qHTS assay to identify novel small-molecules to repurpose for Merkel cell carcinoma treatment (AID 1296009); settings: MCC and control cell lines, CellTiter-Glo viability, 72 h; at 44.8 µM (top of the series) unless noted; note: nearly all actives have a fitted effect of over 60% in size; note: potency is the fitted concentration of half-maximal effect
How it was run: as §1
% is set by controls: 0 for no effect and ±100 for the full control effect.

CCOC(=O)c1ccccc1O
inactive: max response (NIH3T3) -7.47% | outcome (HEK293T [1]) | Potency (MCC-13) | Potency (MCC-26) | Potency (MKL-1) | Potency (MKL-2) | Potency (UISO) | Potency (WaGa) | Potency (C33A) | Potency (CAOV3) | Potency (CASKI) | Potency (Es-2) | Potency (HeLa) | Potency (Hek293T [2]) | Potency (JEG-3) | Potency (OV90) | Potency (PA-1) | Potency (SKOV3)

c1ccc2sc(SN3CCOCC3)nc2c1
inactive: max response (NIH3T3) 0.685% | outcome (HACAT) | outcome (HEK293T [1]) | Potency (MCC-13) | Potency (MKL-1) | Potency (MKL-2) | Potency (UISO) | Potency (WaGa) | Potency (C33A) | Potency (CASKI) | Potency (Es-2) | Potency (HeLa) | Potency (Hek293T [2]) | Potency (JEG-3) | Potency (OV90) | Potency (PA-1)

CN1CCN(c2cc3c(nn2)Oc2ccccc2N3C)CC1
inactive: max response (NIH3T3) -0.755% | outcome (HACAT) inactive [at 17.4 µM] | outcome (HEK293T [1]) inactive [at 17.4 µM] | Potency (MCC-13) | Potency (MCC-26) | Potency (MKL-1) | Potency (MKL-2) | Potency (UISO) | Potency (WaGa) | Potency (C33A) | Potency (CAOV3) | Potency (CASKI) | Potency (Es-2) | Potency (HeLa) | Potency (JEG-3) | Potency (OV90) | Potency (PA-1) | Potency (SKOV3)

O=C(CS)Nc1ccccc1
inactive: max response (NIH3T3) 0.87% | outcome (HACAT) | Potency (MCC-13) | Potency (WaGa) | Potency (C33A) | Potency (CAOV3) | Potency (CASKI) | Potency (Es-2) | Potency (HeLa) | Potency (Hek293T [2]) | Potency (JEG-3) | Potency (OV90) | Potency (PA-1) | Potency (SKOV3)

COC(=O)C1=C(C)NC(C)=C(C(=O)OCC(C)=O)C1c1ccccc1[N+](=O)[O-] (stereo unspecified)
active: Potency (MKL-1) 21.1 µM | Potency (MKL-2) 10.6 µM
inactive: max response (NIH3T3) -4.97% | outcome (HACAT) | outcome (HEK293T [1]) | Potency (C33A) | Potency (CASKI) | Potency (Es-2) | Potency (Hek293T [2]) | Potency (JEG-3) | Potency (OV90) | Potency (PA-1) | Potency (SKOV3)

Cc1ccc2c(n1)Oc1ccc(C(C)C(=O)OCC(=O)N(C)C)cc1C2 (stereo unspecified)
inactive: max response (NIH3T3) -8.07% and -9.75% | outcome (HEK293T [1]) | Potency (MCC-13) | Potency (MCC-26) | Potency (MKL-1) | Potency (MKL-2) | Potency (UISO) | Potency (WaGa) | Potency (C33A) | Potency (CAOV3) | Potency (CASKI) | Potency (Es-2) | Potency (HeLa) | Potency (Hek293T [2]) | Potency (JEG-3) | Potency (OV90) | Potency (PA-1) | Potency (SKOV3)

O=C(Nc1ccc(C(=O)O)c(O)c1)c1ccccc1
inactive: max response (NIH3T3) -1.76% | outcome (HACAT) | outcome (HEK293T [1]) | Potency (MCC-13) | Potency (MCC-26) | Potency (MKL-1) | Potency (MKL-2) | Potency (UISO) | Potency (WaGa) | Potency (C33A) | Potency (CAOV3) | Potency (CASKI) | Potency (Es-2) | Potency (HeLa) | Potency (Hek293T [2]) | Potency (JEG-3) | Potency (OV90) | Potency (PA-1) | Potency (SKOV3)
